{"source": "PubChem BioAssay (NCATS)", "note": "Results filed as inconclusive are left out. Where a call stands in place of a potency, no number is given. The source made the active and inactive calls. Calls follow the shape of the dose curve; as a rule, active = well fitted cell-killing curve with a large enough effect; inconclusive = small, poorly fitted or top-dose-only effect; inactive = no such curve, though single readings can be large or run the other way. Where a SMILES comes first, the peptide text is derived from it. [ ]: non-standard residue; d: D form. pGlu = O=C1CC[C@@H](C(=O)O)N1"}
{"experiment": "qHTS of pediatric cancer cell lines to identify multiple opportunities for drug repurposing: Primary screen for SJ-GBM2 cells (AID 1347091); also: potency is read from the fitted curve at half-maximal effect", "settings": "SJ-GBM2 viability, CellTiter-Glo luminescence, 48 h; series mostly up to 46 µM", "in_short": "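Viability measured as metabolically active cells via CellTiter-Glo luminescence following 48 hours of compound exposure, 11-point dilutions in confirmatory testing. 500-1,000 cells/well plated 5 hours before dosing; controls were DMSO and 2.3 µM bortezomib.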"}
{"smiles": "Cc1ccc(C(C)OC(=O)C2(C)CCC(C(=O)O)C2(C)C)cc1", "note": "(centres undefined)", "Potency": "inactive"}
{"smiles": "Cc1cc(O)c2c(O)c3c(O)cccc3cc2c1", "Potency": "inactive"}
{"smiles": "O=C(CCCl)NCc1ccccc1", "Potency": "inactive"}
{"smiles": "CCCCCCn1c(=O)c2c(ncn2C)n(C)c1=O", "Potency": "inactive"}
{"smiles": "O=c1[nH]c2ccccc2c(=O)n1CCCl", "Potency": "inactive"}
{"smiles": "CCc1cccc2c(CCO)c[nH]c12", "Potency": "inactive"}
{"smiles": "C#CC(C)(CC)OC(=O)c1ccccc1C(=O)O", "note": "(centres undefined)", "Potency": "inactive"}
{"smiles": "C[N+]1(CC2COC(c3ccccc3)(c3ccccc3)O2)CCCCC1", "note": "(centres undefined)", "Potency": "inactive"}
{"smiles": "[O-][n+]1cccc(/C(Cl)=N/OC[C@@H](O)CN2CCCCC2)c1", "Potency": "inactive"}
{"smiles": "C[C@H]1C[C@H]2[C@@H]3CCC4=CC(=O)C=C[C@]4(C)[C@H]3C(=O)C[C@]2(C)[C@@]1(O)C(=O)CO", "Potency": "inactive"}
{"smiles": "CCNC(=O)[C@@H]1CCCN1C(=O)[C@H](CCCN=C(N)N)NC(=O)[C@H](CC(C)C)NC(=O)CNC(=O)[C@H](Cc1ccc(O)cc1)NC(=O)[C@H](CO)NC(=O)[C@H](Cc1c[nH]c2ccccc12)NC(=O)[C@H](Cc1cnc[nH]1)NC(=O)[C@@H]1CCC(=O)N1", "note": "([pGlu]HWSYGLRP-NHEt)", "Potency": "inactive"}
{"smiles": "CC(=O)N[C@@H](CO)C(=O)N[C@@H](CC(=O)O)C(=O)N[C@@H](CCCCN)C(=O)N1CCC[C@H]1C(=O)O", "note": "(Ac-SDKP-OH)", "Potency": "inactive"}
{"smiles": "CCCCN(CCN(CCCC)C(=O)N1CCOCC1)C(=O)N1CCOCC1", "Potency": "inactive"}
{"smiles": "Cc1cc(CCCOc2c(C)cc(-c3noc(C(F)(F)F)n3)cc2C)on1", "Potency": "inactive"}
{"smiles": "Cc1ccc(/C=N/n2c(-c3ccccc3)csc2=S)cc1", "Potency": "inactive"}
{"smiles": "Cc1ccc(-c2ccccc2C#N)cc1", "Potency": "inactive"}
{"smiles": "O=C(c1ccco1)N1CCNCC1", "Potency": "inactive"}
{"smiles": "Cc1cc(OCCOCC[N+](C)(C)Cc2ccccc2)ccc1C(C)(C)CC(C)(C)C", "Potency": "21.1 µM (active)"}
{"smiles": "Nc1ncnc2c1ncn2Cc1c(F)cccc1Cl", "Potency": "inactive"}
{"smiles": "CCN(CC)CC(=O)OCC(=O)[C@@]1(O)CC[C@H]2[C@@H]3CCC4=CC(=O)CC[C@]4(C)[C@H]3[C@@H](O)C[C@@]21C", "Potency": "inactive"}
{"smiles": "CC(=O)N(CC(=O)N(C)C)c1ccccc1", "Potency": "inactive"}
{"smiles": "CCCCCN(CCCOC)C(=O)C(CCC(=O)O)NC(=O)c1ccc(Cl)c(Cl)c1", "note": "(centres undefined)", "Potency": "inactive"}
{"smiles": "COc1ccc2c(c1)c(CC(=O)OC/C=C(\\C)CC/C=C(\\C)CCC=C(C)C)c(C)n2C(=O)c1ccc(Cl)cc1", "Potency": "inactive"}
{"smiles": "CC(C)OP(=O)(CP(=O)(OC(C)C)OC(C)C)OC(C)C", "Potency": "inactive"}
{"smiles": "N#Cc1cc(NC(=O)C(=O)O)c(Cl)c(NC(=O)C(=O)O)c1", "Potency": "inactive"}
{"smiles": "CN1C(CSCC(F)(F)F)Nc2cc(Cl)c(S(N)(=O)=O)cc2S1(=O)=O", "note": "(centres undefined)", "Potency": "inactive"}
{"smiles": "CN1C(=O)c2ccccc2C1=O", "Potency": "inactive"}
{"smiles": "CN1N=C(C(N)=O)CCC1=O", "Potency": "inactive"}
{"smiles": "C=CCNc1nc(NCC=C)nc(N2CCN(C(c3ccc(F)cc3)c3ccc(F)cc3)CC2)n1", "Potency": "inactive"}
